# From PubChem BioAssay
# An excerpt weighted towards active compounds, which were near 7.7% of everything screened.
# HCMV antiviral: blocks human cytomegalovirus replication. activity change, negative = inhibition, % at 57.5 µM. hit rate 4.5% among 410,000. AID 1259415. HFF cells, HCMV-luciferase reporter, 72 h; stronger effect = lower value; in the data active means activity change below about -60%; inconclusive means no clear call, values can overlap the other calls; inactive means above about -39%
#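 Two-dose cell screen: HFF monolayers treated with compounds and infected with luciferase-expressing HCMV at 1 PFU/cell, 72 h at 37C, then lysed for luciferase measurement.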
# TbPYK inhibitor: blocks Trypanosoma brucei pyruvate kinase | Q57TT1 | TbPYK enzyme, Kinase-Glo Plus ATP luminescence, 45 min | Potency, µM (series often up to 76.8 µM), without a hit: at the top dose activity, negative = inhibition, actives largely listed as inhibitors | hit rate 0.12% among 410,000; further: potency means the concentration at half of the fitted maximal effect; nearly all actives have a fitted effect of over 50% in size
#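 In this concentration-response screen, enzyme-free wells defined baseline while DMSO plates tracked drift. Each reaction combined TbPYK, substrate, compound and 130 uM ADP for 45 min at room temperature. Kinase-Glo Plus luminescence gave the signal.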
# Sm TGR block: blocks Schistosoma mansoni thioredoxin glutathione reductase; hit rate 3% among 360,000; purified TGR, DTNB reduction, TNB absorbance 405 nm; AID 485364; Potency, µM (top dose mostly 114 µM), inactives show top-dose activity change, negative = inhibition, most hits filed as inhibitors; further: potency means the concentration at half of the fitted maximal effect; nearly all actives have a fitted effect of over 60% in size
#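 TGR 20 nM + NADPH 100 uM (dispensed conc.), cpd preinc 15 min RT; start with NADPH (500 uM addition) then DTNB (15 mM addition). Kinetic TNB absorbance, 405 nm filter. Four-parameter Hill fit across titration.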
# FMDV inh: antivirals against foot and mouth disease virus. Potency, µM (titrated, usually from 57.9 µM), for the others: top-dose activity change, negative = inhibition, most hits filed as inhibitors. AID 1159524. FMDV antiviral cell-based qHTS. hit rate 1.2% among 410,000; calls by dose curve; tested in HEK293T cells; further: read-out not given here; potency means the concentration at half of the fitted maximal effect; nearly all actives have a fitted effect of over 45% in size
# Giardia FBPA inh: blocks Giardia fructose-bisphosphate aldolase activity | A8B2U2 | purified Giardia FBPA | Potency, µM (top dose mostly 59.6 µM), inactives show top-dose activity, negative = inhibition, hits mostly inhibitors | hit rate 0.71% among 290,000 | AID 2451; further: potency means the concentration at half of the fitted maximal effect; nearly all actives have a fitted effect of over 55% in size
# Target sequence (A8B2U2 whole entry, looked up): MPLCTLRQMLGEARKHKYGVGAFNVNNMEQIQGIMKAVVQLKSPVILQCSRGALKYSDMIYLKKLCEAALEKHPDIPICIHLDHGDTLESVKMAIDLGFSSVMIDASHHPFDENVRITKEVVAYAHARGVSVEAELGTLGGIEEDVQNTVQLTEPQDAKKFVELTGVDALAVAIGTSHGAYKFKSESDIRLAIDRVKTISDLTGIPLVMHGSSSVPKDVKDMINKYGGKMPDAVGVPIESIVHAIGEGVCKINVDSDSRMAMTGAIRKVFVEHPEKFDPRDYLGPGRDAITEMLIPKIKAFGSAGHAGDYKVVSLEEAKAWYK
#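 40 nM FBPA preincubated 10 min at RT with compound (up to 57.5 uM final), then substrate plus GAPDH/TPI/NAD/arsenate coupling and diaphorase/resazurin added. Fluorescence read after 20 min at RT, 525/598 nm.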
# RE007 growth inh: less growth of the S. pombe RE007 Vpr strain; Potency, µM (highest dose often 92.2 µM), without a hit: at the top dose activity change, negative = less growth, actives largely listed as inhibitors; S. pombe RE007 Vpr strain, BacTiter-Glo ATP luminescence, 24 h; hit rate 0.21% among 360,000; AID 651644; active means well fitted falling curve with a large enough effect; inconclusive means small, poorly fitted or top-dose-only effect; inactive means no such curve, though single readings can be large or run the other way; further: potency means the concentration at half of the fitted maximal effect; nearly all actives have a fitted effect of over 50% in size
#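 Fission yeast strain RE007, carrying one chromosomally integrated HIV-1 vpr copy, was seeded at OD 0.01 in PMG+AL medium with 23 nL pinned compound. After 24 h at 30 °C and 99% humidity, viability was read by BacTiter-Glo luminescence.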
# Numbers without * were called inactive; ? = inconclusive; / = no result given; ! = not confirmed by another sample; [ ] = another dose, or the depositor's remark. Unless noted, the call rests on the fitted dose curve; in most records, active means well fitted curve in the direction sought with a large enough effect; inconclusive means small, poorly fitted or top-dose-only effect, or another doubt; inactive means no such curve, though single readings can be large; an effect the other way counts as inactive or inconclusive. On the % scale 0 is the no-effect control and ±100 the full control effect.
SMILES,HCMV antiviral,TbPYK inhibitor,Sm TGR block,FMDV inh,Giardia FBPA inh,RE007 growth inh
COc1ccc(CNC(=O)CCc2c(C)nn(-c3ccc(N4CCOCC4)nn3)c2C)cc1,-11,1%,1%,0%,/,/
Cn1cnc([N+](=O)[O-])c1S(=O)(=O)Oc1ccccc1,43,-2%,/,25µM*,/,-12%
Cc1ccc(-c2csc3nc4cc(C(=O)NC5CCC(O)CC5)ccc4c(=O)n23)cc1 (stereo unspecified),-17,-22%,-3%,-25%,-17%,-1%
NC(N)=N/N=C/c1c(Cl)cccc1Cl,-73*!,1%,6%,-18%,-10%,-6%
CC(=O)NC(=C(Cl)Cl)S(=O)(=O)c1ccccc1,-99*,5%,?,22µM*,2%,6%
COc1ccc(NS(=O)(=O)c2ccc(-n3nnc4ccccc43)c([N+](=O)[O-])c2)cc1,-63*,-8%,0%,7%,14%,-6%
CO[C@@]12[C@H](COC(N)=O)C3=C(C(=O)C(C)=C(N)C3=O)N1C[C@@H]1N[C@@H]12,24,0%,-8%,-13%,/,0%
C=Cc1cc(OC)c2c(c1)c(=O)oc1c2cc(OC)c2c(O)ccc(C3OC(C)C(O)C(C)(O)C3O)c21 (stereo unspecified),-98*,-4%,/,?,/,14%
COc1ccc(Nc2nc(N3CCCC3)nc(N3CCCC3)n2)c(OC)c1,-92*,7%,-23%,-16%,3%,-21%
Cn1c(SCC(=O)c2ccc(O)c(O)c2)nnc1-c1ccccc1,-12,-8%,?,68%,?,5%
Cc1ccc(S(=O)(=O)Nc2ccc(NC(=O)/C=C/C(=O)O)cc2)cc1,1,2%,50µM*,-10%,16%,-19%
COc1cccc(NC(=O)c2ccc3c(c2)CCN3S(C)(=O)=O)c1,55,-15%,0%,29%,-12%,-21%
COc1cc(OC)c(OC)cc1CNc1cc(C)ccc1OC,?,-6%,40µM*,-2%,-13%,-6%
O=C(Nc1ccc2c(c1)CCCN2C(=O)c1cccs1)c1cccc(F)c1,?,-10%,-2%,3%,1%,-2%
COc1ccc(Oc2ccc3c(-c4ccccc4F)noc3n2)c(F)c1,0,/,/,/,/,/
CCCCCCCC/C=C\CCCCCCCC(=O)OC[C@@H](O)[C@H]1OC[C@H](O)[C@H]1O,/,-8%,/,/,/,/
COc1ccc(-c2onc(C)c2C)cc1S(=O)(=O)N(C)Cc1ccco1,?,-2%,2%,-17%,/,/
CCC(=O)Nc1cccc(C(=O)/C=C/c2ccccc2)c1,-104*,-5%,?,18µM*,-1%,-37%
COc1ccc(C(C(=O)NC2CCCC2)N(C(=O)c2ccoc2C)c2ccc(C)cc2)cc1 (stereo unspecified),?,-1%,1%,-7%,2%,1%
Cc1cc(C)n(CCCN2CCC(C(=O)Nc3cccc(-c4cccc(F)c4)c3)CC2)n1,-100*,2%,1%,?,-2%,4%
CC(=O)/C=C\c1cn(-c2ncc(C(F)(F)F)cc2Cl)c2ccccc12,-11,2%,5%,32µM*,-8%,-11%
CCOC(=O)c1ccc(N2C(=O)[C@@H](c3ccccc3)[C@H]2c2ccccc2)cc1,0,-4%,2%,-21%,/,-11%
O=C(CCl)N(C1CCCC1)C1CCS(=O)(=O)C1 (stereo unspecified),-83*,0%,16µM*,-17%,-6%,-18%
O=C(c1ccccc1Cl)N1CCCC(c2nc3c(nnn3Cc3ccc(F)cc3F)c(=O)[nH]2)C1 (stereo unspecified),6,-6%,-3%,-11%,/,/
O=C(Nc1ccc(N2CCOCC2)cc1)c1cnsn1,-73*,-8%,6%,28µM*,-21%,/
SMILES,HCMV antiviral,TbPYK inhibitor,Sm TGR block,FMDV inh,Giardia FBPA inh,RE007 growth inh
COc1cc(/C=C2\C(=N)N3N=CSC3=NC2=O)ccc1OS(=O)(=O)c1ccccc1[N+](=O)[O-],-19,3%,-30%,16%,14%,-5%
COc1ccc(C(=O)NCCS(=O)(=O)NCc2ccco2)cc1,8,3%,45µM*,-9%,/,0%
Cc1[nH]c(=O)[nH]c(=O)c1S(=O)(=O)Nc1cccc(Cl)c1C,11,-3%,4%,-13%,/,/
CCCCC1CN2C(CCC(C)C2c2ccc(Br)cc2)C(=O)O1 (stereo unspecified),/,/,/,/,3%[12.9 µM],/
CC(C)c1ccc2oc(-c3ccc(NC(=O)c4cccc(Br)c4)cc3)nc2c1,-37,-6%,0%,-25%,/,/
CC(C)Oc1cccc(NC(=O)c2ccccc2C(F)(F)F)c1,/,2%[157 µM],/,/,/,/
CCN(CC)c1ccc(C(=O)O)cc1,-36,-12%,6%,0%,-3%,-16%
CC(C)CCNC(=S)Nc1ccc([N+](=O)[O-])cc1,-98*,-22%,?,12%,0%,-12%
CSCC[C@H](NC(=O)[C@H](CC(C)C)NC(=O)CNC(=O)[C@H](Cc1ccccc1)N(C)C(=O)[C@H](Cc1ccccc1)NC(=O)[C@H](CC(=O)O)NC(=O)[C@@H](N)CC(=O)O)C(N)=O,/,/,/,/,-5%,/
CCc1ccc(-c2nc(CS(=O)CC(=O)NCCc3ccc(C)cc3)c(C)o2)cc1 (stereo unspecified),-16,4%,22µM*,2%,/,/
COc1cc(SC)ccc1C(=O)N1CCn2c3c(c4cc(C)ccc42)CCCC31 (stereo unspecified),5,4%,-2%,-12%,/,/
COc1cc(/C=C2/C(=O)NN(c3ccc(C)c(Cl)c3)C2=O)cc([N+](=O)[O-])c1O,-30,1%,-31%,-27%,-21%,-4%
COc1cc(C)c(C2NC(=O)c3ccccc3N2)cc1C (stereo unspecified),60,-8%,/,6%,/,16%
COc1ccc(S(=O)(=O)N2CCN=C2SCc2cccnc2)cc1,?,-4%,8%,-27%,-7%,-4%
